Assay outcomes deposited in PubChem BioAssay by several laboratories.
Only some compounds are listed: those with a hit (about 3% of all), similar ones and a draw of the others.
Rv3671c protease: Rv3671c serine protease inhibitors, primary screen, biochemical, fluorescence polarization, M. tuberculosis H37Rv; AID 2606, 2010; 0.048% of 320,000 active; P9WHR9; inhibition, % at 5.96 µM; in the data active = inhibition above about 38%;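 note: extracellular domain of Rv3671c used as enzyme; 0% = enzyme with DMSO and 100% = no enzyme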
Target sequence (P9WHR9 whole entry, looked up, the tested form may be a part): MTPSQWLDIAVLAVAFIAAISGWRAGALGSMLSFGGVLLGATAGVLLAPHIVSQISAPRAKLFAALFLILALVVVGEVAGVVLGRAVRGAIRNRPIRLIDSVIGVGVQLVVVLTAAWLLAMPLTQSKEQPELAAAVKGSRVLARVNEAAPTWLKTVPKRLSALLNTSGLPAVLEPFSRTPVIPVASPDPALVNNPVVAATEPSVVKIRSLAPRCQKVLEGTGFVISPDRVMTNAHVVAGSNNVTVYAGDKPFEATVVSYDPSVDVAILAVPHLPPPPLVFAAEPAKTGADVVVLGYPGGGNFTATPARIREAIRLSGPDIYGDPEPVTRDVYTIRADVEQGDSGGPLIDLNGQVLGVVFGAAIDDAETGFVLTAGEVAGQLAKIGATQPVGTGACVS
FBA Mtb inh: Mtb FBA enzyme inhibitors, primary screen, biochemical, fluorescence, strain H37Rv; Fructose-bisphosphate aldolase (Mycobacterium tuberculosis (strain ATCC 25618 / H37Rv)), …; purified M. tuberculosis FBA, fluorescence read-out; inhibition, % at 1 µM; 2.3% of 360,000 active; AID 588726, 2011; in the data active = inhibition above about 27%;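 note: 0% = vehicle and 100% = reference inhibitor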
Target sequence (P9WQA3 whole entry, looked up): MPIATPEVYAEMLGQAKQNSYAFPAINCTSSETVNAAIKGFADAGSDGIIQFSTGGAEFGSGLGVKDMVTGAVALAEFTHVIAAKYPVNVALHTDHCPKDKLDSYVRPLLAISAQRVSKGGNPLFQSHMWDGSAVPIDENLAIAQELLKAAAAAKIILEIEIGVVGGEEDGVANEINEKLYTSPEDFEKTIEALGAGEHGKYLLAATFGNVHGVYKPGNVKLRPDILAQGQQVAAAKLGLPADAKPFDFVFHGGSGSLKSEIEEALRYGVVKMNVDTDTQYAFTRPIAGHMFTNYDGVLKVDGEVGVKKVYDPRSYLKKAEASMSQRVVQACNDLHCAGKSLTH
Mtb BioA inh: M. tuberculosis BioA enzyme inhibitors, primary screen, biochemical, plate reader, single point, HTS; AID 602481, 2012; inhibition, % at 9.99 µM; purified M. tuberculosis BioA enzyme; 0.096% of 360,000 active; 7,8-diaminopelargonic acid synthase BioA (Mycobacterium tuberculosis); in the data active = inhibition above about 40%; inconclusive = no clear call, values can overlap the other calls
FadD28 binding: inhibitors of FadD28 bisubstrate probe binding, primary screen, biochemical, fluorescence polarization, single point; Mycobacterium tuberculosis FadD28 fatty-acid-AMP ligase; inhibition, % at 12.5 µM; 0.22% of 360,000 active; AID 588549, 2011; in the data active = inhibition above about 8.5%, passing the limit was not always enough; inconclusive = no clear call, values can overlap the other calls
GDH-TPI inh: GDH-TPI coupling enzyme inhibitors, primary screen, artefact control for M. tuberculosis FBA inhibitor project, biochemical, absorbance, full deck | GDH-TPI coupled enzyme counterscreen, NADH absorbance | 1.2% of 360,000 active | inhibition, % at 4.8 µM; in the data active = inhibition above about 30%;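 note: 0% = DMSO wells and 100% = wells lacking the enzyme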
Starred values were filed as active, the others as inactive; ? = inconclusive; . = no result given; + = active, no number.

SMILES | Rv3671c protease | FBA Mtb inh | Mtb BioA inh | FadD28 binding | GDH-TPI inh
NS(=O)(=O)c1ccc(N/N=C/c2ccc[nH]2)c([N+](=O)[O-])c1 | -2.1 | -7.7 | . | -1.5 | 72.7*
O=C(N/N=C/C=C/c1cccc([N+](=O)[O-])c1)c1ccncc1 | 12.5 | -0.6 | -0.6 | -4.4 | -13.8
COc1ccc(C(=O)N/C(=C\c2cn(C)c3ccccc23)C(=O)NCCCn2ccnc2)cc1OC | -2.0 | 2.3 | . | -1.4 | 18.2
COc1ccc(-c2cn3cccnc3n2)cc1NC(=O)C1CCCC1 | -5.0 | 15.6 | -3.3 | -0.4 | 22.9
Cc1ccc(C(=O)/C=C2/NC(=O)CS2)cc1 | -4.1 | -1.9 | . | -4.1 | 31.1*
C[C@H](CO)N1C[C@H](C)[C@@H](CN(C)C)Oc2ccc(NC(=O)Cc3ccccc3)cc2C1=O | . | . | -2.6 | . | .
COc1ccc(-c2cc(C(F)(F)F)nc(SCC(=O)N(C)Cc3cn(C)nc3C)n2)cc1OC | -2.4 | 13.2 | . | -0.5 | 40.9*
Cc1ccc(S(=O)(=O)Nc2nc3ccccc3nc2NCC2CCCO2)cc1C (stereo unspecified) | 9.6 | 18.6 | 1.1 | -0.2 | 33.3*
CCOC(=O)c1c(-c2ccccc2)oc2ccc(OC(C)C(=O)O)cc12 (stereo unspecified) | 3.0 | 164.9* | 0.0 | -3.8 | 14.0
C[C@@H]1CN([C@@H](C)CO)C(=O)c2cc(NC(=O)c3ccncc3)ccc2O[C@@H](C)CCCCO[C@H]1CN(C)C(=O)NC1CCCCC1 | . | . | -0.4 | . | .
N#C[C@@H]1[C@H](c2ccc(C3=CCCCC3)cc2)[C@@H](CO)N1C(=O)CN1CCOCC1 | . | . | 0.1 | . | .
NS(=O)(=O)c1ccc(NC(=S)NNC(=O)c2ccc(Br)o2)cc1 | 6.0 | 1.2 | 0.8 | -0.2 | 32.6*
C[C@@H]1CN([C@@H](C)CO)C(=O)c2cc(C#Cc3ccncc3)cnc2O[C@@H]1CN(C)S(=O)(=O)c1ccccc1F | . | . | -0.9 | . | .
CCOC(=O)c1sc2nc(C(C)C)c3c(c2c1N)CC(C)(C)OC3 | -4.7 | 5.9 | -1.7 | -0.4 | 3.9
O=C(N/N=C/c1c[nH]c2ccccc12)c1ccc(O)c(O)c1 | -3.3 | -1.2 | 0.0 | 2.2 | 36.1*
CO[C@@H]1CN(C)C(=O)c2cc(NS(C)(=O)=O)ccc2OC[C@@H](C)N(C(=O)C2CCCCC2)C[C@@H]1C | . | . | -3.2 | . | .
COc1cc(/C=C2\SC(=Nc3ccccc3OC)NC2=O)ccc1O | 7.9 | -2.3 | -3.2 | 0.8 | 24.8
Cc1nc(CC(=O)c2c(C)cc(O)cc2O)cs1 | 0.7 | 0.3 | -1.3 | -1.6 | 36.8*
CO[C@H]1CN(C)C(=O)c2cc(NC(=O)c3ccc4c(c3)OCO4)ccc2OC[C@H](C)N(CCC(F)(F)F)C[C@H]1C | . | . | -1.2 | . | .
CC(C)NC(=O)N(C)C[C@@H]1Oc2cc(C#CC(C)(C)O)ccc2S(=O)(=O)N([C@H](C)CO)C[C@@H]1C | . | . | -0.7 | . | .
CN1C(=O)[C@H]2[C@@H](C3CC3)N3C(=O)CN(CCO)C(=O)[C@@]3(Cc3ccccc3)[C@H]2C1=O | 4.1 | -1.1 | -2.5 | 0.0 | 11.2
CSc1ccc(/C=N/NC(=O)c2sccc2C)cc1 | -6.7 | -1.6 | -0.4 | -0.8 | 45.1*
COc1ccc(/C=N/NC(=O)c2ccncc2)cc1CSc1nc2ccccc2s1 | -178.1 | 2.2 | -1.9 | -5.0 | 30.9*
COc1ccc(C2CC(c3ccccc3F)=NN2c2ccc(S(N)(=O)=O)cc2)cc1 (stereo unspecified) | . | 156.0* | -0.4 | -3.2 | -9.4
Cc1cc([N+](=O)[O-])nn1Cc1ccc(C(=O)N/N=C/c2ccc(O)cc2O)cc1 | 20.2 | -1.1 | 0.7 | -0.2 | 43.6*
SMILES | Rv3671c protease | FBA Mtb inh | Mtb BioA inh | FadD28 binding | GDH-TPI inh
O=C(C[C@H]1CC[C@H]2[C@@H](COC[C@H](O)CN2C(=O)Nc2ccc(Cl)c(Cl)c2)O1)NCc1ccc(Cl)cc1 | . | . | -0.6 | . | .
Cc1cccc(-n2c(O)c(C=NC3CCS(=O)(=O)C3)c3ccccc3c2=O)c1C (stereo unspecified) | -1.4 | 1.6 | 7.1 | -0.5 | 31.0*
Cc1ccc(C(=O)N/N=C/c2cccc(OC(=O)/C=C/c3ccco3)c2)cn1 | -10.4 | 0.0 | . | -15.0 | -1.9
COc1ccc(-c2cn3cccnc3n2)cc1Br | -1.8 | + | . | -1.5 | 12.9
Cc1ccc2nc(C)cc(Nc3ccc4c(c3)OCCO4)c2c1 | 7.7 | 2.5 | 7.8 | -0.6 | 32.8*
CCOC(=O)c1cc2c(=O)n3ccccc3nc2n(CCCOC)c1=NC(=O)C(C)(C)C | -2.4 | + | -5.5 | 0.8 | 16.4
CC1(C)OC(c2ccccc2)=C/C(=C\C=N\NC(=O)c2ccncc2)O1 | 17.4 | -1.8 | 3.4 | 0.0 | 33.2*
O=C(Nc1cccc(F)c1)c1c(O)c2ccccc2[nH]c1=O | 0.2 | 1.3 | -0.4 | -0.4 | 32.0*
Cc1cc2oc(=O)cc(CN(C)Cc3cccc(F)c3)c2cc1C | -9.3 | -8.6 | -2.0 | -2.3 | 4.4
Nc1ccc(-c2nc3ccc(N)cc3[nH]2)cc1 | 6.7 | + | . | 14.4* | 17.9
Cc1nc(CC(=O)c2ccc(O)cc2O)cs1 | -3.4 | -0.6 | -1.2 | -0.8 | 32.5*
COc1ccc(OC)c(-c2nnc3n2N=C(c2ccc(OC)c(OC4CCCC4)c2)CS3)c1 | 11.6 | 5.4 | -0.5 | -1.9 | 31.9*
O=C(C[C@H]1CC[C@H]2[C@@H](COC[C@H](O)CN2C(=O)Nc2cc(Cl)cc(Cl)c2)O1)NCC1CCCCC1 | . | . | -1.6 | . | .
COc1ccc(OCCn2c(C)c(/C=N/n3cnnc3)c3ccccc32)cc1 | 1.3 | 3.5 | -0.8 | -0.5 | 11.9
Cc1ccccc1-c1ccc2c(c1)O[C@H](CN(C)Cc1ccc(C(=O)O)cc1)[C@H](C)CN([C@@H](C)CO)S2(=O)=O | . | . | 1.2 | . | .
COc1cc2c[n+](C)c3c4ccccc4ccc3c2cc1OC | . | 120.1* | . | -3.1 | 19.7
COc1ccc(/C=C2\SC(=Nc3ccccc3OC)NC2=O)cc1 | -15.9 | -2.4 | 2.4 | -2.0 | 50.4*
Cc1noc(C)c1NC(=O)N(C)C[C@H]1Oc2ccc(NS(=O)(=O)c3cccs3)cc2CC(=O)N([C@@H](C)CO)C[C@H]1C | . | . | -2.0 | . | .
COc1ccc(-c2ccc3c(c2)O[C@@H](CN(C)C)[C@@H](C)CN([C@H](C)CO)S3(=O)=O)cc1 | . | . | 3.3 | . | .
Cc1cc(/C=C(\C#N)C(=O)OCC(=O)N(C)c2c(N)n(Cc3ccccc3)c(=O)[nH]c2=O)c(C)n1CC(C)C | . | -4.0 | -1.9 | -3.3 | 20.5
Cn1ccc2c(/C=C/c3ccc(F)cc3)cc3c(c21)C1CCC3C1 (stereo unspecified) | . | 8.1 | -2.1 | -1.0 | .
CC(C)c1cc(NCC2CCCO2)n2c(nc3ccccc32)c1C#N (stereo unspecified) | -2.5 | + | 2.3 | -4.4 | 8.0
OCc1ccc(-c2cccc3nccn23)cc1 | . | + | -0.2 | -1.1 | 12.8
Cc1ccc(C)c(/C(O)=C2\C(=O)C(=O)N(CCCN3CCOCC3)C2c2cccnc2)c1 (stereo unspecified) | . | -2.5 | . | -2.4 | 53.5*
CC(=O)Nc1cccc(-c2nc3ccc(NC(C)=O)cc3[nH]2)c1 | 1.9 | + | 3.6 | -2.3 | 16.1
COc1ccc(/C=N/NC(=O)c2nc(-c3ccccc3)cc(-c3ccccc3)n2)cc1OC | 4.4 | -0.6 | . | -6.0 | 12.4
O=C(N/N=C/c1ccc[nH]1)c1cc2ccccc2cc1O | 24.6 | -2.5 | 1.1 | 0.9 | 37.0*
O=C(NN=Cc1ccc2c(c1)OCO2)NN=Cc1ccc2c(c1)OCO2 | . | -1.2 | 0.5 | -0.7 | 37.5*
COc1ccc(S(=O)(=O)N(C)C[C@H]2Oc3cc(C#CC4CCCCC4)ccc3S(=O)(=O)N([C@H](C)CO)C[C@@H]2C)cc1 | . | . | -2.2 | . | .
CC(C)NC(=O)N[C@H]1C=C[C@H](CC(=O)NCCCN(C)C)O[C@H]1CO | . | . | 2.0 | . | .
